Source: PubChem BioAssay
PfHsp90 yeast 2: reduces growth (ATP signal) of yeast expressing P. falciparum Hsp90. AID 504621. actives 0.32% (n = 310,000). inhibition, % at 9.4 µM. S. cerevisiae expressing PfHsp90, BacTiter-Glo ATP, 48 h; yeast lacking PDR1 and PDR3 efflux regulators;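 active means every replicate shows inhibition above about 80%, whatever the replicate mean, limit read from the data; inconclusive means mean inhibition reaches the set limit but some replicate falls short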;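 further: 0% = DMSO neutral controls and 100% = 20 µM radicicol positive controls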
tim23-1 inh: inhibits growth of tim23-1 mutant yeast. S. cerevisiae tim23-1 growth, BacTiter-Glo luminescence, 24 h. inhibition, % at 20 µM. actives 1.3% (n = 330,000). AID 463212;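 active means growth inhibition of the mutant yeast at or above 50%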;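 further: temperature-sensitive mutant grown at 25 °C; plate controls were DMSO-treated mutant yeast for no effect and medium wells lacking yeast for full effect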
Calb FLC: affects C. albicans growth with fluconazole; growth inhibition, % (test concentration not listed); actives 0.57% (n = 300,000); C. albicans CaCi-2 (fluconazole-resistant clinical isolate) + fluconazole, Alamar Blue growth, 48 h;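 active means growth inhibition above about 58% in most replicates, limit read from the data, passing the limit was not always enough; inconclusive means exactly half the replicates above a set limit; inactive means most replicates below a set limit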;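 further: all wells also contain fluconazole at 8 µg/ml as a sub-toxic cotreatment; 0% = median of DMSO wells and 100% = median of geldanamycin control wells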
tim10-1 inh: tim10-1 yeast growth inhibition | S. cerevisiae tim10-1 ts strain growth, BacTiter-Glo, 24 h | inhibition, % at 20 µM | actives 2.2% (n = 330,000) | AID 463190;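 active means inhibition of at least 40%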;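 further: mutant grown at 25 °C; 0% = DMSO wells with yeast and 100% = wells holding no yeast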
TIM10 inh: TIM10 yeast growth inhibition; actives 1.4% (n = 330,000); S. cerevisiae TIM10 strain growth, BacTiter-Glo luminescence, 24 h; inhibition, % at 10 µM; AID 463195;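 active means inhibition of 40% or more at the single tested concentration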;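 further: wild-type TIM10 isogenic control strain grown at permissive 25 °C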
SKKanGAS inh: SKKanGAS growth inhibition. AID 1662. actives 1.3% (n = 300,000). S. pyogenes SKKanGAS, kanamycin growth, BacTiter-Glo, 6 h. inhibition, % at 7.5 µM;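 active means mean replicate score, as percent of positive control median, at least 50; inconclusive means mean below 50 but one replicate at or above 50; inactive means mean and every replicate below 50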;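 further: strain carries kanamycin resistance gene driven by streptokinase promoter and grows in 40 µg/ml kanamycin; loss of luminescence reflects streptokinase promoter inhibition or plain growth inhibition; 0% = median of DMSO wells and 100% = positive control at its reference dose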
tim10-1 conf: tim10-1 yeast growth inhibition, confirmed. shares compounds with tim10-1 inh. S. cerevisiae tim10-1 ts strain growth, BacTiter-Glo, 24 h. inhibition, % at 20 µM. actives 56% (n = 7,400);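 active means inhibition of yeast growth at or above a set limit in either of two repeat tests at 20 µM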;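 further: tim10-1 mutant grown at permissive 25 °C to find synthetic lethal compounds; 0% = DMSO yeast wells and 100% = medium wells without yeast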
tim10 confirm: confirmation of TIM10 yeast growth inhibitors | shares compounds with TIM10 inh | S. cerevisiae tim10 strain growth, BacTiter-Glo luminescence, 24 h | inhibition, % at 10 µM | actives 63% (n = 4,600);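 active means inhibition of yeast growth at or above a set limit in either of two replicates at 10 µM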;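 further: this counterscreen used the strain with wild-type TIM10; 0% = yeast with DMSO and 100% = medium wells lacking yeast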
tim23-1 confirm: tim23-1 yeast growth inhibition, confirmed. shares compounds with tim23-1 inh. S. cerevisiae tim23-1 growth, BacTiter-Glo luminescence, 24 h. inhibition, % at 20 µM. actives 83% (n = 4,400). AID 463218;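 active means inhibition above about 39% in either of two replicate wells at 20 µM, limit read from the data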;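 further: temperature-sensitive tim23-1 mutant grown at 25 °C; 0% = DMSO wells with yeast and 100% = medium wells without yeast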
* = called active by the depositor. Rows were chosen to be rich in hits. Some 4.7% of all compounds tested hit in one or more screens of this group.

For O=[N+]([O-])c1cc(S(=O)(=O)C(F)(F)F)ccc1Sc1nc2ccccc2[nH]1 the results were PfHsp90 yeast 2 -16, tim23-1 inh 68*, Calb FLC -2, tim10-1 inh 60*, TIM10 inh 58*, SKKanGAS inh 99*, tim10-1 conf 48*, tim10 confirm 51* and tim23-1 confirm 59*.
O=C(Nc1ccccc1N1CCCC1)c1ccc([N+](=O)[O-])o1 was read as PfHsp90 yeast 2 -3, tim23-1 inh 66*, Calb FLC -2, tim10-1 inh 65*, TIM10 inh 52*, SKKanGAS inh 8, tim10-1 conf 55*, tim10 confirm 45* and tim23-1 confirm 66*.
`Cc1cccc(CCNC(=O)c2oc3c(C)c(C)ccc3c2C)n1` gave PfHsp90 yeast 2 19, tim23-1 inh 46, Calb FLC 14, tim10-1 inh 31, TIM10 inh 25 and SKKanGAS inh 1.
Screening Cc1cccc(/C(N)=N/OC(=O)c2ccc(Br)o2)c1 returned PfHsp90 yeast 2 -13, tim23-1 inh 67*, Calb FLC -1, tim10-1 inh 43*, TIM10 inh 69*, SKKanGAS inh 2, tim10-1 conf 47*, tim10 confirm 63* and tim23-1 confirm 57*.
For O=S1(=O)C=C(Sc2nc3ccccc3s2)c2ccccc21 the results were tim23-1 inh 66*, Calb FLC 4, tim10-1 inh 69*, TIM10 inh 77*, SKKanGAS inh -11, tim10-1 conf 65*, tim10 confirm 86* and tim23-1 confirm 12.
Screening N/C(=N\OC(=O)c1cccc(F)c1)c1ccccc1 returned tim23-1 inh 68*, Calb FLC -14, tim10-1 inh 55*, TIM10 inh 61*, SKKanGAS inh 3, tim10-1 conf 56*, tim10 confirm 62* and tim23-1 confirm 66*.
COc1ccc2c(c1)CC/C2=N\OC(=O)c1ccccc1OC was read as PfHsp90 yeast 2 22, tim23-1 inh 81*, Calb FLC -2, tim10-1 inh 53*, TIM10 inh 71*, SKKanGAS inh -2, tim10-1 conf 38*, tim10 confirm 80* and tim23-1 confirm 79*.
For CCOC(=O)C1=NNC(C(=O)c2ccc(Cl)cc2)C1c1ccc(OC)cc1 (stereo not drawn) the results were PfHsp90 yeast 2 -15, tim23-1 inh 8, Calb FLC 39, tim10-1 inh 22, TIM10 inh 24 and SKKanGAS inh 3.
For CCOc1ccc(C=NN2CCCCCC2)cc1OCC the results were PfHsp90 yeast 2 -13.
For O=S1(=O)C=C(Sc2nnc(-c3ccccc3)o2)c2ccccc21 the results were PfHsp90 yeast 2 111*, tim23-1 inh 57*, Calb FLC 36, tim10-1 inh 94*, TIM10 inh 91*, SKKanGAS inh 18, tim10-1 conf 92*, tim10 confirm 91* and tim23-1 confirm 85*.
Screening CCCCn1nnc(NC(=O)c2ccc(-c3cccc(Cl)c3)o2)n1 returned PfHsp90 yeast 2 -31, tim23-1 inh 72*, Calb FLC 11, tim10-1 inh 50*, TIM10 inh 45*, SKKanGAS inh -3, tim10-1 conf 51*, tim10 confirm 47* and tim23-1 confirm 74*.
For O=C(Nc1cccc(Br)c1)c1ccc(CN2CCc3ccccc3C2)cc1 the results were PfHsp90 yeast 2 0, tim23-1 inh 63*, Calb FLC 9, tim10-1 inh 44*, TIM10 inh 44*, SKKanGAS inh 11, tim10-1 conf 31*, tim10 confirm 38* and tim23-1 confirm 74*.
`Cc1nn(C)c(C(=O)Sc2cccc(Cl)c2)c1[N+](=O)[O-]` gave PfHsp90 yeast 2 -10, tim23-1 inh 61*, Calb FLC 8, tim10-1 inh 47*, TIM10 inh 32, SKKanGAS inh -9, tim10-1 conf 65* and tim23-1 confirm 84*.
`COC(=O)C1(Cc2ccc3c(c2)CCC3)Cc2ccc3c(c2C1=O)CCC3` (stereo not drawn) gave PfHsp90 yeast 2 6.
`COc1ccc(-c2csc3ncnc(Cl)c23)cc1` gave PfHsp90 yeast 2 12, tim23-1 inh 18, Calb FLC 27, tim10-1 inh 36, TIM10 inh -5 and SKKanGAS inh 4.
CCN1/C(=C/C=C/c2sc3ccccc3[n+]2CC)Sc2ccccc21 was read as PfHsp90 yeast 2 20, tim23-1 inh 85*, Calb FLC 27, tim10-1 inh 77*, TIM10 inh 83*, SKKanGAS inh 89*, tim10-1 conf 77*, tim10 confirm 76* and tim23-1 confirm 85*.
`CN(CC(=O)OCC(=O)NCC(F)(F)F)S(=O)(=O)c1ccc(Cl)cc1` gave PfHsp90 yeast 2 -22, tim23-1 inh 6, Calb FLC -2, tim10-1 inh -8, TIM10 inh 5 and SKKanGAS inh -12.
Screening O=C(Oc1ccccc1C(=S)N1CCOCC1)c1ccc([N+](=O)[O-])cc1[N+](=O)[O-] returned PfHsp90 yeast 2 6, tim23-1 inh 54*, Calb FLC -3, tim10-1 inh 56*, TIM10 inh 45*, SKKanGAS inh 0, tim10-1 conf 49*, tim10 confirm 49* and tim23-1 confirm 52*.
`Cc1ccccc1Oc1cc(NC(=O)CCCn2nc(C)c([N+](=O)[O-])c2C)cc([N+](=O)[O-])c1` gave PfHsp90 yeast 2 12, tim23-1 inh 24, Calb FLC 0, tim10-1 inh 8, TIM10 inh 9 and SKKanGAS inh 23.
`Cc1cc(Oc2nc3c(C)cccn3c(=O)c2/C=C(\C#N)S(=O)(=O)c2ccccc2)ccc1Cl` gave PfHsp90 yeast 2 -9, tim23-1 inh 46, Calb FLC -27, tim10-1 inh -21, TIM10 inh 27 and SKKanGAS inh -9.
For C[C@@H]1C=CC(=O)O[C@@H]1c1ccc(Cl)cc1 the results were tim23-1 inh 56*, Calb FLC -2, tim10-1 inh 45*, TIM10 inh 43*, SKKanGAS inh 8, tim10-1 conf 41*, tim10 confirm 41* and tim23-1 confirm 40*.
